Assay outcomes as filed in PubChem.
Artemis inh = Artemis endonuclease inhibitors, primary screen, biochemical, fluorescence intensity, FAM/BHQ-1 hairpin substrate | Protein artemis (Homo sapiens), Q96SD1 | recombinant Artemis, quenched FAM hairpin cleavage fluorescence | inhibition, % at 10 µM | 30,000 compounds, 0.78% hits | AID 686954, 2013;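 active means at 10 µM dose, at least 30% inhibition, measured as corrected fluorescence normalized to stimulator and neutral control wells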
Target sequence (Q96SD1 whole entry, looked up): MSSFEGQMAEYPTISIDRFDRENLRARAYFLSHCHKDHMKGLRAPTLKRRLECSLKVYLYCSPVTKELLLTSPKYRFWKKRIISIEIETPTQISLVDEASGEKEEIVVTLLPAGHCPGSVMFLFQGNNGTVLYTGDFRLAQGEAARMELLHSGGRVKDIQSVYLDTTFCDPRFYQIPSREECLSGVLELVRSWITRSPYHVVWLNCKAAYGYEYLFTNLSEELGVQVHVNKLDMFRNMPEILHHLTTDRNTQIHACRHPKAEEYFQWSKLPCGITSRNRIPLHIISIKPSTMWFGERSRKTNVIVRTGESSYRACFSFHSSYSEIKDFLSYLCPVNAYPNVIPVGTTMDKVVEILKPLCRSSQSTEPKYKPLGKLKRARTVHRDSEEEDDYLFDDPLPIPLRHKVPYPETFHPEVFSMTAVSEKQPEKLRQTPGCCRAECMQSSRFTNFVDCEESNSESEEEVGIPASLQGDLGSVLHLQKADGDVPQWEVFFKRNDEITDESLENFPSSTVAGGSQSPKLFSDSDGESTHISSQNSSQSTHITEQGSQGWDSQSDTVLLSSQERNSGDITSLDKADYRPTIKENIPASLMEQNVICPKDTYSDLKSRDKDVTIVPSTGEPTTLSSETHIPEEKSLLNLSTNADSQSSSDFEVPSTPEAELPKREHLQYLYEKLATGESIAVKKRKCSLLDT
Large screens that a line does not name were inactive. The full list was thinned out, with hits kept by preference.

CCCC(=O)Nc1ccc(N2CCCCC2)cc1	none
CCCCCCn1cnc2c(c1=O)c1nc3ccccc3nc1n2/N=C/c1ccco1	Artemis inh 32
CC1CC(c2ccccc2)n2nc(NC(=O)CCc3ccccc3)nc2N1 (configuration not stated)	none
CCN1CCN(C(=O)CN2C(=O)c3cccc4cccc2c34)CC1	none
C=CCc1ccccc1OCC(O)CN1CCN(C(=O)OCC)CC1 (configuration not stated)	none
CCC(=O)N(C)/C=C1\Sc2ccccc2C1=O	none
N#CC1=C(N)Oc2n[nH]c(-c3cccs3)c2C1c1ccoc1 (configuration not stated)	Artemis inh 39
CCOC(=O)c1ccc(NC(=O)CCOc2ccccc2)cc1	none
COC(=O)c1ccc(C2/C(=C(/O)c3ccc(OC(C)C)cc3)C(=O)C(=O)N2c2cc(C)on2)cc1 (configuration not stated)	Artemis inh 32
COc1ccccc1Nc1nc(C)cc(C)c1C(N)=O	none
Cc1noc(C)c1CSc1nc2ccccc2c(=O)n1-c1ccccc1	none
CCn1c(SCC(=O)Nc2sc3c(c2C#N)CCCC3)nnc1-c1ccco1	none
N=C1C(c2nc(-c3ccc(F)cc3)cs2)=C(O)CN1CCCN1CCOCC1	none
O=C(NCc1cccnc1)/C(=C/c1ccc(-c2cccc(Cl)c2)o1)S(=O)(=O)c1ccccc1	none
COC(=O)\C(C(C)=O)=C(/C=C/C=C/N(C)C)N(C)C	none
COc1cc(-n2ccnc2SC)c(Cl)cc1Cl	Artemis inh 52
O=c1c2ccccc2nc(N/N=C/c2c(O)ccc3ccccc23)n1O	Artemis inh 61
Cc1ccc(-c2n[nH]c(=S)n2/N=C/C=C\c2ccccc2[N+](=O)[O-])cc1	none
N#Cc1cn(-c2ccccc2)nc1-c1cc2ccccc2oc1=O	none
CCCCCCn1c(SCC(=O)c2c(N)n(C)c(=O)n(C)c2=O)nc2ccccc21	none
O=C(Nc1nc(-c2cccs2)c(-c2ccccc2)s1)c1ccco1	none
CC(=O)Nc1cc2c(cc1Br)OCCO2	none
Cc1cccc(-n2cnc3c(c2=O)c2nc4ccccc4nc2n3Cc2ccco2)c1	none
COc1ccc(C2CC(=O)C=C(NC3CCCC3)C2)cc1 (configuration not stated)	none
Cc1oc2c(c1C(=O)c1ccc(Cl)cc1)C(=O)C(=O)c1ccccc1-2	Artemis inh 50
COc1ccccc1C(=O)Nc1ccc(N2CCCCC2)cc1	none
N#CC1=C2C=Cc3ccccc3N2CCCC1=O	none
Cc1nnc(C)c2c(C)n(C(C)c3ccccc3)c(C)c12 (configuration not stated)	none
Cc1cc(Nc2ccccc2)c2c([N+](=O)[O-])c(C)cc(C)c2n1	none
Cc1ccc(Nc2nc(N)nc(CN3CCN(Cc4ccc5c(c4)OCO5)CC3)n2)cc1	none
COc1ccccc1NC(=O)c1cc2ccccc2o1	none
C=CCOC(=O)C(C#N)c1nc2ccccc2nc1N1CCN(c2ccccc2OC)CC1 (configuration not stated)	none
CSc1nc2ccc(NS(=O)(=O)c3ccc4c(c3)OCCO4)cc2s1	Artemis inh 34
COc1ccc(-c2nnc(SCC(=O)Nc3sc4c(c3C#N)CCC4)n2CC2CCCO2)cc1 (configuration not stated)	Artemis inh 42
O=C(Nc1c(Cl)cc(Cl)cc1C(=O)NCc1cccnc1)c1ccc(Cl)cc1Cl	none
O=C(O)c1ccccc1C(=O)c1cccs1	none
Cn1c(=O)c2c(nc(Br)n2CC(=O)c2cccs2)n(C)c1=O	none
N#Cc1c(-c2ccccc2)c(-c2ccccc2)nn(CC(=O)NNC(=O)Nc2ccc(Cl)c(Cl)c2)c1=O	Artemis inh 30
O=C(Oc1ccc([N+](=O)[O-])cc1)c1cc(-c2ccccc2)nc2ccccc12	none
Cc1cc(C)n(-c2nc(NCCCO)c3c4c(sc3n2)CCCC4)n1	Artemis inh 33
CCOc1cc(/C=C2\CCC/C(=C\c3cc(Cl)c(O)c(OCC)c3)C2=O)cc(Cl)c1O	none
O=C1C(C=Nc2ccccc2)=C(O)c2ccccc21	none
COc1ccc(-c2nnc(SCC(=O)NC(C)C)n2CC2CCCO2)cc1OC (configuration not stated)	none
COc1ccc(C(=O)Sc2ccc(C)cc2)cc1OC	none
CCOC(=O)C1CCCN(c2cc(C)nc3cc(-c4ccc(Cl)cc4)nn23)C1 (configuration not stated)	none
N#Cc1c(NC(=O)CCn2cnc3ccccc3c2=O)oc(-c2ccccc2)c1-c1ccccc1	none
Nc1[nH]nc2nc(NCc3ccccc3)c3c(c12)CCN(Cc1ccccc1)C3	none
CCC(=O)Nc1ccc2oc(-c3ccccc3Br)nc2c1	none
CCC(=O)N/C=C/n1cnc2cc(C(F)(F)F)ccc21	none
O=C(CN1C2=NCCCN2c2ccccc21)c1cccs1	none
COc1ccc(C(=O)NNC2=NC(C)(C)Cc3cc(C)c(C)cc32)cc1	none
O=C(COc1ccc(S(=O)(=O)NC2CCCCC2)cc1)NCCC1=CCCCC1	none
N#Cc1c(N)n(CCNC(=O)c2ccc(Cl)cc2)c2nc3ccccc3nc12	none
O=C(NCc1ccco1)c1cc(-c2ccccc2)nc2ccccc12	none
CC(=O)N(C)/C=C1\Sc2ccccc2C1=O	none
N#Cc1c(NC(=O)CSc2ccccn2)oc(-c2ccccc2)c1-c1ccccc1	none
CCOC(=O)C1CCCN(C(=O)Cc2ccc(Cl)cc2)C1 (configuration not stated)	none
CN1/C(=N\O)c2cccc3cccc1c23	Artemis inh 38
C/C(CC(=O)NCc1ccco1)=N\NC(=O)C(c1ccccc1)c1ccccc1	none
CCC(=O)N1CCN(c2ccc(NC(=S)NC(=O)c3cccc([N+](=O)[O-])c3)cc2)CC1	none
COc1ccc(C2C3=C(CC(C)(C)CC3=O)Oc3ncn(CC(C)C)c(=N)c32)cc1 (configuration not stated)	none
Nc1ccc2oc(-c3cccc4ccccc34)nc2c1	none
O=[N+]([O-])c1ccccc1/C=C/C=N/n1c(-c2ccc(Cl)cc2)n[nH]c1=S	Artemis inh 30
CCOC(=O)c1ccc(NC(=O)CNS(=O)(=O)c2ccccc2)cc1	none
CCCN(CC1CC1)c1nc(N)c2c(N)nc(OC)cc2c1C#N	Artemis inh 49
Cc1cc(C)cc(N=C(NO)c2cccc([N+](=O)[O-])c2)c1	none
COc1cccc(-c2cn3nc4c(nc3n2)CCCC4)c1	Artemis inh 36
CCOc1ccc(C(=O)Nc2ccc(N3CCCC3)cc2)cc1	none
O=C1c2ccccc2C(=O)N1CC#CCN1CCN(C2CCCCC2)CC1	none
